From the supplement of paper PMC4022240
± gives the standard deviation.

Assays:
Assay in all cases: peptide microarray binding signal (635 nm), min-max normalized on array (fraction of array maximum); higher = stronger binding
Settings in all cases: peptide region: H3 1-13
[1] = biological target: T1, HaloTag-ATRX ADD domain (163-292)
T1 chain: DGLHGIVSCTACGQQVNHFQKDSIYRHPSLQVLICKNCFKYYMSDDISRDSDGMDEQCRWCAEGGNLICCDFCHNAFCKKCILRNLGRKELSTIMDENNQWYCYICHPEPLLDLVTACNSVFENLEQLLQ
Method: (§1)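 Histone 13-mer peptides were synthesized as cellulose conjugates with a C-terminal 20-atom PEG linker and printed in triplicate on nitrocellulose. The sequence given is the unmodified backbone; PTMs (Kme1/2/3, Kac, Sph/Tph, Rme/Rme2a/Rme2s, Rcit) are listed in the label and the 'peptide modifications' condition. Slides were probed at 4 °C for 1 h with biotin-labelled (HQ)5-HaloTag reader fusions (ATRX-ADD, ING2-PHD) then streptavidin-Alexa647, or with rabbit histone antibodies then anti-rabbit Alexa647. The mean 635 nm signal of the triplicate spots was scaled 0-1 between the lowest and highest values on each array.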

[2] = biological target: HaloTag-ING2 PHD (mouse Ing2 200-280)
Method: as §1

[3] = biological target: anti-H3K4me3 antibody ab8580
Method: as §1

[4] = biological target: anti-H3K9me3 antibody ab8898
Method: as §1

[5] = peptide modifications: H3T3ph H3K4me2, binder concentration: 1:2,000 dilution
[6] = peptide modifications: H3T3ph H3K4me2, binder concentration: 1:10,000 dilution
[7] = peptide modifications: H3T3ph H3K4me3, binder concentration: 1:2,000 dilution
[8] = peptide modifications: H3T3ph H3K4me3, binder concentration: 1:10,000 dilution
[9] = peptide modifications: H3T3ph H3K9ac, binder concentration: 1:2,000 dilution
[10] = peptide modifications: H3T3ph H3K9ac, binder concentration: 1:10,000 dilution
[11] = peptide modifications: H3T3ph H3K9me1, binder concentration: 1:2,000 dilution
[12] = peptide modifications: H3T3ph H3K9me1, binder concentration: 1:10,000 dilution
[13] = peptide modifications: H3T3ph H3K9me2, binder concentration: 1:2,000 dilution
[14] = peptide modifications: H3T3ph H3K9me2, binder concentration: 1:10,000 dilution
[15] = peptide modifications: H3T3ph H3K9me3, binder concentration: 1:2,000 dilution
[16] = peptide modifications: H3T3ph H3K9me3, binder concentration: 1:10,000 dilution
[17] = peptide modifications: H3T3ph, binder concentration: 1:2,000 dilution
[18] = peptide modifications: H3T3ph, binder concentration: 1:10,000 dilution
[19] = peptide modifications: H3T6ph H3K9ac, binder concentration: 1:2,000 dilution
[20] = peptide modifications: H3T6ph H3K9ac, binder concentration: 1:10,000 dilution
[21] = peptide modifications: H3T6ph H3K9me1, binder concentration: 1:2,000 dilution
[22] = peptide modifications: H3T6ph H3K9me1, binder concentration: 1:10,000 dilution
[23] = peptide modifications: H3T6ph H3K9me2, binder concentration: 1:2,000 dilution
[24] = peptide modifications: H3T6ph H3K9me2, binder concentration: 1:10,000 dilution

B1: H3 1-13 A R Tph Kme2 Q T A R K S T G G (peptide)
chain: ARTKQTARKSTGG
[1]; peptide modifications: H3T3ph H3K4me2, binder concentration: 50 nM
  peptide microarray binding signal: 0.00555 ± 0.0001
[1]; peptide modifications: H3T3ph H3K4me2, binder concentration: 500 nM
  peptide microarray binding signal: 0.00891 ± 0.00073
[2]; peptide modifications: H3T3ph H3K4me2, binder concentration: 10 nM
  peptide microarray binding signal: 0.0132 ± 0.0013
[2]; peptide modifications: H3T3ph H3K4me2, binder concentration: 100 nM
  peptide microarray binding signal: 0.0916 ± 0.0043
[3]; [5]
  peptide microarray binding signal: 0.0195 ± 0.0045
[3]; [6]
  peptide microarray binding signal: 0.024 ± 0.0033
[4]; [5]
  peptide microarray binding signal: 0.0022 ± 0.00054
[4]; [6]
  peptide microarray binding signal: 0.00185 ± 8e-05

B2: H3 1-13 A R Tph Kme3 Q T A R K S T G G (peptide)
chain: ARTKQTARKSTGG
[1]; peptide modifications: H3T3ph H3K4me3, binder concentration: 50 nM
  peptide microarray binding signal: 0.00583 ± 0.0002
[1]; peptide modifications: H3T3ph H3K4me3, binder concentration: 500 nM
  peptide microarray binding signal: 0.0119 ± 0.00039
[2]; peptide modifications: H3T3ph H3K4me3, binder concentration: 10 nM
  peptide microarray binding signal: 0.0508 ± 0.0034
[2]; peptide modifications: H3T3ph H3K4me3, binder concentration: 100 nM
  peptide microarray binding signal: 0.103 ± 0.049
[3]; [7]
  peptide microarray binding signal: 0.277 ± 0.065
[3]; [8]
  peptide microarray binding signal: 0.724 ± 0.2
[4]; [7]
  peptide microarray binding signal: 0.055 ± 0.0067
[4]; [8]
  peptide microarray binding signal: 0.017 ± 0.00063

B3: H3 1-13 A R Tph K Q T A R Kac S T G G (peptide)
chain: ARTKQTARKSTGG
[1]; peptide modifications: H3T3ph H3K9ac, binder concentration: 50 nM
  peptide microarray binding signal: 0.00881 ± 0.00025
[1]; peptide modifications: H3T3ph H3K9ac, binder concentration: 500 nM
  peptide microarray binding signal: 0.0147 ± 0.00088
[2]; peptide modifications: H3T3ph H3K9ac, binder concentration: 10 nM
  peptide microarray binding signal: 0.0255 ± 0.0014
[2]; peptide modifications: H3T3ph H3K9ac, binder concentration: 100 nM
  peptide microarray binding signal: 0.04 ± 0.0064
[3]; [9]
  peptide microarray binding signal: 0.0124 ± 0.0018
[3]; [10]
  peptide microarray binding signal: 0.00867 ± 0.00052
[4]; [9]
  peptide microarray binding signal: 0.00523 ± 0.00022
[4]; [10]
  peptide microarray binding signal: 0.00363 ± 0.00025

B4: H3 1-13 A R Tph K Q T A R Kme S T G G (peptide)
chain: ARTKQTARKSTGG
[1]; peptide modifications: H3T3ph H3K9me1, binder concentration: 50 nM
  peptide microarray binding signal: 0.00815 ± 8.5e-05
[1]; peptide modifications: H3T3ph H3K9me1, binder concentration: 500 nM
  peptide microarray binding signal: 0.0174 ± 0.0014
[2]; peptide modifications: H3T3ph H3K9me1, binder concentration: 10 nM
  peptide microarray binding signal: 0.0307 ± 0.0023
[2]; peptide modifications: H3T3ph H3K9me1, binder concentration: 100 nM
  peptide microarray binding signal: 0.0507 ± 0.004
[3]; [11]
  peptide microarray binding signal: 0.00859 ± 0.0018
[3]; [12]
  peptide microarray binding signal: 0.0167 ± 0.0032
[4]; [11]
  peptide microarray binding signal: 0.00692 ± 0.00099
[4]; [12]
  peptide microarray binding signal: 0.0053 ± 0.00068

B5: H3 1-13 A R Tph K Q T A R Kme2 S T G G (peptide)
chain: ARTKQTARKSTGG
[1]; peptide modifications: H3T3ph H3K9me2, binder concentration: 50 nM
  peptide microarray binding signal: 0.0107 ± 0.00063
[1]; peptide modifications: H3T3ph H3K9me2, binder concentration: 500 nM
  peptide microarray binding signal: 0.0409 ± 0.02
[2]; peptide modifications: H3T3ph H3K9me2, binder concentration: 10 nM
  peptide microarray binding signal: 0.0306 ± 0.0047
[2]; peptide modifications: H3T3ph H3K9me2, binder concentration: 100 nM
  peptide microarray binding signal: 0.0365 ± 0.018
[3]; [13]
  peptide microarray binding signal: 0.0117 ± 0.0018
[3]; [14]
  peptide microarray binding signal: 0.0191 ± 0.0097
[4]; [13]
  peptide microarray binding signal: 0.0295 ± 0.0016
[4]; [14]
  peptide microarray binding signal: 0.013 ± 0.0018

B6: H3 1-13 A R Tph K Q T A R Kme3 S T G G (peptide)
chain: ARTKQTARKSTGG
[1]; peptide modifications: H3T3ph H3K9me3, binder concentration: 50 nM
  peptide microarray binding signal: 0.0613 ± 0.011
[1]; peptide modifications: H3T3ph H3K9me3, binder concentration: 500 nM
  peptide microarray binding signal: 0.122 ± 0.03
[2]; peptide modifications: H3T3ph H3K9me3, binder concentration: 10 nM
  peptide microarray binding signal: 0.0186 ± 0.0018
[2]; peptide modifications: H3T3ph H3K9me3, binder concentration: 100 nM
  peptide microarray binding signal: 0.0397 ± 0.0029
[3]; [15]
  peptide microarray binding signal: 0.122 ± 0.066
[3]; [16]
  peptide microarray binding signal: 0.0819 ± 0.021
[4]; [15]
  peptide microarray binding signal: 0.459 ± 0.036
[4]; [16]
  peptide microarray binding signal: 0.387 ± 0.046

B7: H3 1-13 A R Tph K Q T A R K S T G G (peptide)
chain: ARTKQTARKSTGG
[1]; peptide modifications: H3T3ph, binder concentration: 50 nM
  peptide microarray binding signal: 0.01044 ± 0.0001
[1]; peptide modifications: H3T3ph, binder concentration: 500 nM
  peptide microarray binding signal: 0.0136 ± 0.0015
[2]; peptide modifications: H3T3ph, binder concentration: 10 nM
  peptide microarray binding signal: 0.0146 ± 0.00026
[2]; peptide modifications: H3T3ph, binder concentration: 100 nM
  peptide microarray binding signal: 0.0137 ± 0.0036
[3]; [17]
  peptide microarray binding signal: 0.00119 ± 5e-05
[3]; [18]
  peptide microarray binding signal: 0.002568 ± 2.3e-05
[4]; [17]
  peptide microarray binding signal: 0.00137 ± 6.5e-05
[4]; [18]
  peptide microarray binding signal: 0.002998 ± 2.6e-05

B8: H3 1-13 A R T K Q Tph A R Kac S T G G (peptide)
chain: ARTKQTARKSTGG
[1]; peptide modifications: H3T6ph H3K9ac, binder concentration: 50 nM
  peptide microarray binding signal: 0.00724 ± 0.00023
[1]; peptide modifications: H3T6ph H3K9ac, binder concentration: 500 nM
  peptide microarray binding signal: 0.0156 ± 0.0012
[2]; peptide modifications: H3T6ph H3K9ac, binder concentration: 10 nM
  peptide microarray binding signal: 0.0307 ± 0.002
[2]; peptide modifications: H3T6ph H3K9ac, binder concentration: 100 nM
  peptide microarray binding signal: 0.0441 ± 0.0085
[3]; [19]
  peptide microarray binding signal: 0.00995 ± 0.00061
[3]; [20]
  peptide microarray binding signal: 0.00622 ± 0.00014
[4]; [19]
  peptide microarray binding signal: 0.00527 ± 0.00089
[4]; [20]
  peptide microarray binding signal: 0.00294 ± 0.00011

B9: H3 1-13 A R T K Q Tph A R Kme S T G G (peptide)
chain: ARTKQTARKSTGG
[1]; peptide modifications: H3T6ph H3K9me1, binder concentration: 50 nM
  peptide microarray binding signal: 0.00721 ± 0.00059
[1]; peptide modifications: H3T6ph H3K9me1, binder concentration: 500 nM
  peptide microarray binding signal: 0.0115 ± 0.00096
[2]; peptide modifications: H3T6ph H3K9me1, binder concentration: 10 nM
  peptide microarray binding signal: 0.0206 ± 0.0028
[2]; peptide modifications: H3T6ph H3K9me1, binder concentration: 100 nM
  peptide microarray binding signal: 0.0319 ± 0.0032
[3]; [21]
  peptide microarray binding signal: 0.00568 ± 0.0013
[3]; [22]
  peptide microarray binding signal: 0.0686 ± 0.046
[4]; [21]
  peptide microarray binding signal: 0.00584 ± 0.00057
[4]; [22]
  peptide microarray binding signal: 0.00582 ± 0.00014

B10: H3 1-13 A R T K Q Tph A R Kme2 S T G G (peptide)
chain: ARTKQTARKSTGG
[1]; peptide modifications: H3T6ph H3K9me2, binder concentration: 50 nM
  peptide microarray binding signal: 0.00674 ± 3.8e-05
[1]; peptide modifications: H3T6ph H3K9me2, binder concentration: 500 nM
  peptide microarray binding signal: 0.0151 ± 0.00044
[2]; peptide modifications: H3T6ph H3K9me2, binder concentration: 10 nM
  peptide microarray binding signal: 0.0226 ± 0.0028
[2]; peptide modifications: H3T6ph H3K9me2, binder concentration: 100 nM
  peptide microarray binding signal: 0.0292 ± 0.0053
[3]; [23]
  peptide microarray binding signal: 0.00732 ± 0.0017
[3]; [24]
  peptide microarray binding signal: 0.0124 ± 0.0021
[4]; [23]
  peptide microarray binding signal: 0.0419 ± 0.0095
[4]; [24]
  peptide microarray binding signal: 0.0174 ± 0.00085
